# Sampled rows, rich in hits. Any-hit rate of the full collection: about 3.2%.
# Rce1 inhib: yeast Rce1p protease inhibitors, primary screen, biochemical, fluorescence, cell-free homogeneous. 290,000 compounds, 0.27% hits. calls only. yeast membranes, quenched prenylated peptide cleavage fluorescence;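 active = fall in fluorescence gain of 50% or more versus controls, with final raw signal at or below 3038400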;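 also: plate controls were neutral control wells for no effect and wells lacking membranes for full effect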
# CHT inh: inhibitors of human choline transporter CHT. 310,000 compounds, 0.86% hits. B-score at 10 µM. CHT-expressing cells, membrane potential dye, choline response; hits give low values. High affinity choline transporter 1 (Homo sapiens), Q9GZV3;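 active = B-score over 3 SD under the library average, and starting fluorescence ratio not unusually high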;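 also: choline stimulus applied at its EC90 after an EC20 pre-addition; B-score computed on integrated fluorescence ratio after choline addition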
# CHT PAM: CHT positive allosteric modulators, primary screen, cell-based, membrane potential dye, choline EC20. 310,000 compounds, 0.49% hits. CHT-expressing cells; hits give high values; LV-AA mutant CHT in HEK293 cells. B-score at 10 µM. AID 488977, 2010. High affinity choline transporter 1 (Homo sapiens), Q9GZV3;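 active = initial fluorescence not abnormally high and integrated response B-score, plate-corrected, over 3 SD above library mean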
# TMEM16A inh: TMEM16A chloride channel inhibitors, primary screen, cell-based, HTS. Anoctamin-1 (Mus musculus), Q8BHY3. HEK293 TMEM16A/YFP iodide influx fluorescence, ionomycin. normalized B-score (activity score, 25-100; higher = stronger inhibition) at 10 µM. 310,000 compounds, 1.2% hits. AID 588511, 2011;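 active = ratio plate-corrected score three or more library SD toward inhibition, starting fluorescence score within five deviations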;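 also: score derived from kinetic fluorescence span divided by baseline fluorescence per well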
# Kir21 block: inhibitors of mouse Kir2.1 inward-rectifier potassium channel; HEK293-Kir2.1, FluxOR thallium flux fluorescence; hits give low values; B-score at 10 µM; 310,000 compounds, 0.85% hits; AID 1672, 2009;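 active = fluorescence ratio B-score at or below minus 3 SD of library scores, with starting-brightness B-score within 2 SD, cut at about -4.2 in these data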;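 also: channel flux triggered by added potassium and thallium sulfate stimulus; B-score of peak minus minimum fluorescence over baseline after thallium stimulus; more negative B-score means stronger Kir2.1 block with less thallium influx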
# Target sequence (P35561 whole entry, looked up): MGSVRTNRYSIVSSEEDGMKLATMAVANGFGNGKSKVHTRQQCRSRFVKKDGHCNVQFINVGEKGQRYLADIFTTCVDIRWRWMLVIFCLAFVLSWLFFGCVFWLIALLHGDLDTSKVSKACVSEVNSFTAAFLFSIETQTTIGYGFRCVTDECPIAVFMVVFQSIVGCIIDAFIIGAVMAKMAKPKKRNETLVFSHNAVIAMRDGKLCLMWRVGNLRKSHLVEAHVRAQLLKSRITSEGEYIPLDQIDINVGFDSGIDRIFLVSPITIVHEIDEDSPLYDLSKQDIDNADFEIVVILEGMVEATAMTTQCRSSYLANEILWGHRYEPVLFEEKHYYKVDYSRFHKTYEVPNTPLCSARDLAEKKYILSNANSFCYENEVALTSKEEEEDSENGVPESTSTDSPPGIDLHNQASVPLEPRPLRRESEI
# TMEM16A act: TMEM16A chloride channel activators or potentiators, primary screen, cell-based, HTS. Anoctamin-1 (Mus musculus), Q8BHY3. HEK293 TMEM16A/YFP-H148Q/I152L, iodide quench fluorescence; hits give low values. B-score at 10 µM. 340,000 compounds, 0.3% hits. AID 623877, 2012;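 active = fluorescence-ratio B-score plate-corrected deviation score at least 3 library SD below zero, with starting fluorescence score within 5 deviations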;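 also: channel opened by trigger with iodide after compound preincubation; score built on the fluorescence ratio of max minus min over baseline; more negative score means more quench and so TMEM16A activation or potentiation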
# CHT block conf: CHT inhibitors, confirmation, cell-based, membrane potential dye, duplicate; shares compounds with CHT inh; CHT-expressing cells, choline membrane potential dye; LV-to-AA substituted CHT, HEK293 cells; CHT activity remaining % of control (hits give low values), % at 10 µM; 2,400 compounds, 70% hits;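 active = choline transporter activity left, mean of duplicates at 10 µM, below buffer-only control mean minus 3 SD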;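 also: depolarization triggered by choline at its EC90 following an EC20 pre-addition; 0% = hemicholinium-3 full block and 100% = buffer-only control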
# HEK293 MPD ctr: membrane potential effects in parental HEK293, counter-screen for CHT inhibitor project, cell-based, membrane potential dye. 2,400 compounds, 4% hits. shares compounds with CHT inh. AID 493222, 2011. choline response; active = decrease or increase beyond buffer ±3SD. membrane potential ratio readout (active if shifted either direction beyond buffer ±3SD; no single direction) at 10 µM;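 also: parental cells lack the transporter so any hit is non-specific; ratio is peak minus trough fluorescence over baseline after EC90 choline challenge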
# * marks the source's active call; other numbers are inactive results; i = inactive; / = no result given; + = active, no number.
SMILES,Rce1 inhib,CHT inh,CHT PAM,TMEM16A inh,Kir21 block,TMEM16A act,CHT block conf,HEK293 MPD ctr
CC1=NOC(=O)/C1=C/c1ccc(O)c(Cl)c1,i,-8.62*,i,i,0.84,i,26.8%*,i
CCc1cc(-c2nc(N)ncc2-c2csc(C)n2)c(O)cc1OC,i,-7.79*,i,i,-2.67,i,i,i
COC(=O)Cn1ccc(-c2ccc(Cl)cc2)c(C#N)c1=O,i,i,i,i,-0.15,i,/,/
CCOP(=O)(OCC)C(NC(=O)Nc1c(C)cc(C)cc1C)c1ccccc1 (configuration not stated),i,-5.97*,i,i,-1.53,i,i,i
CCOC(=O)C1=C(COC(=O)C(CC)Oc2ccccc2)NC(=O)NC1C (configuration not stated),i,i,i,i,-2.63,i,/,/
CC(C)CC(=O)Nc1c2c(nn1-c1cccc(Cl)c1)CS(=O)C2 (configuration not stated),i,i,i,i,0.45,i,/,/
O=C(Cc1ccc([N+](=O)[O-])cc1)N/N=C/c1cccnc1,i,i,i,i,-0.68,i,/,/
O=C(N/C(=C\c1ccccc1)C(=O)N1CCOCC1)c1ccccc1Cl,i,i,i,i,0,i,/,/
CN1CCN(C(=S)c2ccc(OCC(=O)Nc3cccc(C(F)(F)F)c3)cc2)CC1,i,-6.23*,i,i,2.04,i,i,i
O=C(On1c(-c2ccccc2)nc2ccccc2c1=O)c1ccco1,i,-9.72*,i,100*,-3.92,i,57.0%*,i
Cc1cc(C(=O)N/N=C/c2ccc3c(c2)OCO3)c(C)o1,i,-7.09*,i,i,1.72,i,i,i
Cc1ccc(S(=O)(=O)Oc2ccc(/C=C3/C(=N)N4C(=NC3=O)SN=C4S(C)(=O)=O)cc2)cc1,i,-6.13*,i,i,0.02,i,47.7%*,i
CC(C)CN1CCNC(=O)C1CC(=O)NCCc1ccc(C(F)(F)F)cc1 (configuration not stated),i,-4.95*,i,i,-1.18,i,i,i
CCCCn1c(SCC(=O)Nc2cccc(OC)c2)nc2ccc(N3CCOCC3)cc2c1=O,i,-5.97*,i,i,-1.81,i,62.2%*,i
CCCC(=O)N=C1SC2CS(=O)(=O)CC2N1c1ccc(CC)cc1 (configuration not stated),i,i,i,i,-0.44,i,/,/
Cc1noc(/C=C/c2cccs2)c1S(=O)(=O)N1CCC(C(=O)NCCCN2CCCC(C)C2)CC1 (configuration not stated),i,i,i,i,-4.45,i,i,i
Cc1ccc(NC(=O)CSc2n[nH]c(=O)n2C2CC2)cc1S(=O)(=O)N1CCOCC1,i,-6.75*,i,i,0.64,i,i,i
O=C(c1ccc(NS(=O)(=O)c2ccccc2)cc1)N1CCN(c2ccccc2)CC1,/,/,/,/,/,i,/,/
S=C(NCCN1CCOCC1)N/N=C/c1c2ccccc2cc2ccccc12,/,i,i,i,-0.04,i,/,/
O=C(N/N=C/c1cccs1)c1cccc(S(=O)(=O)Nc2ccc(Cl)cc2)c1,i,-5.52*,i,i,1.27,i,i,i
CCCc1cc(=O)n2[nH]c(C)c(-c3ccccc3)c2n1,+,-5.78*,i,i,1.61,i,i,i
CC1Cc2nc(SCC(=O)Nc3nc4ccccc4s3)n(C)c(=O)c2S1 (configuration not stated),i,-5.07*,i,i,-1.15,i,i,i
Cc1nc([N+](=O)[O-])c(Br)n1Cc1ccccc1,i,-9.97*,i,i,-0.71,i,60.7%*,i
CCc1ccc(CN(C)C(=O)c2cc(COc3ccc(-n4cncn4)cc3)on2)cc1,i,i,i,i,-0.03,i,/,/
Cc1ccsc1C(=O)OC(C)C(=O)Nc1ccc(Cl)cn1 (configuration not stated),/,/,/,/,/,i,/,/
SMILES,Rce1 inhib,CHT inh,CHT PAM,TMEM16A inh,Kir21 block,TMEM16A act,CHT block conf,HEK293 MPD ctr
O=C(NCCCNC(=O)c1cnccn1)c1cccc(Cl)c1,/,i,i,i,0.22,i,/,/
CCOC(=O)c1nn(-c2ccc(C)c(C)c2)c(=O)c(C#N)c1C,i,i,i,i,-0.62,i,/,/
COc1ccc(C2CC(c3ccc(Br)cc3)=NN2C(=O)CN2CCCC2)cc1 (configuration not stated),i,-7.06*,i,i,-0.02,i,56.2%*,i
CN(C)CCCNC(=S)NCC(c1ccc(Cl)cc1Cl)c1c[nH]c2ccccc12 (configuration not stated),i,-5.76*,i,i,-6.52*,i,i,i
Brc1ccc2[nH]c3c(N4CCc5ccccc5C4)ncnc3c2c1,i,i,i,i,-0.1,/,/,/
COc1ccc(CCNC(=O)CCC(=O)N2CCOc3ccc(Cl)cc32)cc1OC,i,i,i,i,-0.63,i,/,/
CCCCn1c(NCc2ccc3c(c2)OCO3)nc2ccccc21,i,-7.28*,i,i,-0.92,i,51.8%*,3.02*
Cc1ccc(S(=O)(=O)/N=C2/NC(=O)/C(=C\c3ccccc3)S2)cc1,/,/,/,/,/,i,/,/
O=C(CNC(=O)c1ccccc1F)OC(C(=O)Nc1cc(C(F)(F)F)ccc1Cl)c1ccccc1 (configuration not stated),i,i,i,i,1.54,i,/,/
Cc1ccc(S(=O)(=O)NC(CC(=O)NCC2CCCO2)c2ccccc2)cc1 (configuration not stated),i,i,i,i,0.27,i,/,/
Cc1ccc(NC(=O)c2ccccc2NS(=O)(=O)c2ccc(Cl)s2)cc1,i,i,i,i,-1.96,i,/,/
